# Assay results reported in the supplement of paper PMC3334620.
# The full ranking holds about 33,000 sequences; the median of “E-score (-0.5 to 0.5)” is about -0.0034, and the highest 2% start at about 0.25. The sample as a whole holds a higher share of the highest values than the screen did.
# Target: T1, Yap3 (UniProt P38749)
# T1 sequence: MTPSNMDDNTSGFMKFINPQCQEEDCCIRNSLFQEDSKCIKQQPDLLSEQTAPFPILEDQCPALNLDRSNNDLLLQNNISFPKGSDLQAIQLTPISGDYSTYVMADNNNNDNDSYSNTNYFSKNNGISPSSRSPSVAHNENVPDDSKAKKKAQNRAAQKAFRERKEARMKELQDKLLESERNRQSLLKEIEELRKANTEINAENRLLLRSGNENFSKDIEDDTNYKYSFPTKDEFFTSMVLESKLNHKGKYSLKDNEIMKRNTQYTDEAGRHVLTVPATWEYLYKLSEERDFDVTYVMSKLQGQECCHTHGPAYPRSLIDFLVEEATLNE
# Experiment: PBM E-score (8-mer binding enrichment) (E-score (-0.5 to 0.5)); higher = stronger / more preferred TF binding
# Settings: protein concentration: 100 nM; construct: GST-full length
# Method: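 Universal 'all 10-mer' protein binding microarrays (Agilent AMADID 015681) probed with GST-tagged S. cerevisiae TFs (full-length or DBD) made by in vitro transcription/translation (PURExpress), about 100-200 nM. Bound TF was detected with fluorescent anti-GST. Each ungapped 8-mer (which stands for itself and its reverse complement) is scored by the PBM enrichment score (E-score), a modified Wilcoxon-Mann-Whitney statistic from -0.5 to +0.5, computed with the Universal PBM Analysis Suite. Scale: above 0.35 generally sequence-specific binding.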
row,Sequence,PBM E-score
1,AATATATA,0.229
2,AGCTGTCG,-0.197
3,ACCAGTTG,0.0294
4,ATTAACAC,0.273
5,ATGGTTAA,0.0266
6,AATAATCT,0.31
7,CGGCTCTA,-0.067
8,AAATAAGC,0.12
9,AATACGTC,0.188
10,ATGTGATA,0.255
11,ATTTATAG,0.206
12,GCAGATAA,-0.0214
13,AAAAGTTA,0.195
14,AAGTATAT,0.135
15,TACAGAAA,0.262
16,TACTAATA,0.267
17,GAAATATA,0.248
18,ATTAACAA,0.282
19,CTAATAAA,0.178
20,GGTTTTCA,0.0332
21,CGCGTAAG,0.158
22,CGTGAACC,-0.157
23,ACTAATTA,0.362
24,CTATACTA,0.16
25,TGCTAGAA,-0.0446

row,Sequence,PBM E-score
1,CGCCATCC,-0.247
2,AGCTTGGC,-0.207
3,GTTAGTGA,0.0844
4,CAGTAATC,0.0876
5,ACCAGAGG,-0.119
6,ATAGAAAA,0.217
7,ACTGTAAA,0.257
8,ACGAAAAA,0.0676
9,CTAACACA,0.146
10,TTACATAA,0.416
11,AGGACACA,0.0983
12,ATATCTCA,0.268
13,ATGACTAG,0.07
14,GAACCCAC,0.028
15,ATCAATAC,0.11
16,ATAATTGA,0.308
17,ATTGAATC,0.0178
18,CAATTAGA,0.0631
19,CTATATCA,0.264
20,GAATGATA,0.295
21,CGCGAGAG,-0.0457
22,CGTAAATA,0.262
23,ATTAATTG,0.245
24,ACCCTTTA,0.101
25,ACAATTCC,0.0667

row,Sequence,PBM E-score
1,ATCTGCCG,0.101
2,GAAATGAA,0.289
3,ACAATACG,0.0668
4,ACCTAATA,0.274
5,AACGGAAA,0.171
6,GAAAATCC,0.0305
7,GAAAGAGA,0.0574
8,AATATTCT,0.133
9,ATACAAAT,0.173
10,TCGCAAGA,-0.0427
11,TACGTAAA,0.319
12,GATTATAA,0.244
13,GCACATAA,0.131
14,ATTGAAAG,0.143
15,GTATAAGA,0.0832
16,ATGGCCAA,-0.114
17,AAGCGGAC,-0.025
18,CGGATGAC,0.0307
19,CAAATATA,0.0799
20,ATTTTCAG,0.286
21,ATCTTTCA,0.207
22,AAATGGAA,0.0788
23,CTCCCATC,0.0634
24,GCACTAAA,0.179
25,GTTACGTA,0.182

row,Sequence,PBM E-score
1,AATTTTTA,0.252
2,ACTATTAG,0.136
3,TAGTACTA,0.0913
4,TTACAAAA,0.256
5,CTGGGCGC,-0.229
6,AACGCGCC,-0.0619
7,TATATTAA,0.315
8,ATTTCTAG,0.083
9,TACGCTGA,0.156
10,AATTGGGG,-0.023
11,ACTAATAG,0.244
12,AACTATAG,0.0554
13,GAAATCCA,0.0886
14,AACGTAAA,0.2
15,TAAAATTA,0.28
16,GAAGCTAA,-0.136
17,AGAAATTC,0.0349
18,CTCGTAAC,0.177
19,GTATATCA,0.0881
20,GGATAATA,0.0461
21,ACAAACAA,0.173
22,TTACGGAA,0.266
23,CATGTTGC,-0.0984
24,ATAATAGA,0.184
25,AGCTGTAA,0.0402

row,Sequence,PBM E-score
1,ATTGTTCA,0.159
2,GGAGATAA,0.107
3,AATATTTA,0.295
4,CTGCATTA,-0.0676
5,AGTTGTGC,0.0195
6,ATACGTTA,0.0384
7,ATGGTATA,0.262
8,ATTAAAAC,0.236
9,ACAAAAAG,0.239
10,GACTAATC,0.175
11,CTTAACAC,0.114
12,AACGGATG,-0.101
13,ACGTAATG,0.354
14,CGCCAACC,-0.193
15,AGAGGTAT,0.256
16,AGTTCTAA,-0.0287
17,TACTATAA,0.266
18,GTGACTAA,0.262
19,AATAAAAC,0.315
20,CACCACGG,-0.366
21,ACGCGCGC,0.181
22,ACAATTCT,0.0509
23,AAGTAAAC,0.0216
24,AACGATAT,0.269
25,TCCTTTCA,0.062

row,Sequence,PBM E-score
1,GGATCCAA,0.138
2,ACGGCTAT,-0.0939
3,CTTTGATA,0.189
4,CTTGAGCA,-0.119
5,CTATTTTA,0.251
6,ATAATTAC,0.333
7,CGTCAATC,0.0678
8,GAGGGGCC,-0.323
9,CATCTCAA,0.108
10,ATAAGTCA,0.262
11,ATTGCTCA,-0.00161
12,GCAATGTA,0.0481
13,ACCATCAC,0.0126
14,ACTATGTG,-0.0195
15,AAACAGCG,0.2
16,GATATAAA,0.21
17,GAAACGAC,0.123
18,CCTGAACG,-0.154
19,CGCGCTGA,0.0303
20,CCCCACTA,-0.135
21,AACCAGCG,-0.0042
22,ACTATTAC,0.149
23,CATATAGC,0.233
24,GAAAAACC,0.136
25,CATAAGTC,0.112

row,Sequence,PBM E-score
1,GAAGCCTC,-0.198
2,CATATCAG,0.064
3,ACTATTAA,0.123
4,CCTTATGA,0.113
5,AGATATAA,0.211
6,CATAATCA,0.271
7,CTGTATTC,0.128
8,ATATAAAT,0.242
9,ATACGGAA,0.185
10,AAGCATTA,0.106
11,GCTCCTTA,0.0472
12,CATGACAA,0.143
13,GAAATGAC,0.259
14,AATTTACG,0.239
15,GTCTTGAA,0.0256
16,CGGTCGCC,-0.2
17,ACCAATTG,-0.0264
18,GGGATTAC,0.00382
19,AAGCACTT,-0.0376
20,AATAATAC,0.296
21,ATGGCAAT,0.0617
22,AGCAAGAT,0.14
23,ACACCAGG,-0.237
